The entries come from a sample that favours the strongest signals as a whole.
Tests used:
Assay in all cases: glycan array binding signal (z-score within array); higher = stronger binding
Conditions in all cases: glycan notation: IUPAC condensed, linker removed
[1] = target: Fuc(a1-2)Gal(b1-3)GlcNAc(b1-2)Man(a1-3)[Fuc(a1-2)Gal(b1-3)GlcNAc(b1-2)Man(a1-6)]Man(b1-4)GlcNAc(b1-4)GlcNAc
Outline: (§1)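 Negative Z-scores can be read as non-binding. The Z-score is calculated within each array and then averaged across arrays of one protein sequence at different concentrations or buffers and across linkers. Arrays, 3228 in all, were curated from the Consortium for Functional Glycomics database and kept only where the protein sequence was available.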

[2] = target: Fuc(a1-2)Gal(b1-3)[Fuc(a1-4)]GlcNAc(b1-2)Man(a1-3)[Fuc(a1-2)Gal(b1-3)[Fuc(a1-4)]GlcNAc(b1-2)Man(a1-6)]Man(b1-4)GlcNAc(b1-4)[Fuc(a1-6)]GlcNAc(b1-4)[Fuc(a1-6)]GlcNAc
Outline: as §1

[3] = target: Fuc(a1-2)Gal(b1-4)GlcNAc(b1-2)Man(a1-3)[Fuc(a1-2)Gal(b1-4)GlcNAc(b1-2)Man(a1-6)]Man(b1-4)GlcNAc(b1-4)[Fuc(a1-6)]GlcNAc
Outline: as §1

[4] = target: Fuc(a1-2)Gal(b1-4)[Fuc(a1-3)]GlcNAc(b1-2)Man(a1-3)[Fuc(a1-2)Gal(b1-4)[Fuc(a1-3)]GlcNAc(b1-2)Man(a1-6)]Man(b1-4)GlcNAc(b1-4)[Fuc(a1-6)]GlcNAc
Outline: as §1

[5] = target: Fuc(a1-2)[Gal(a1-3)]Gal(b1-4)[Fuc(a1-3)]GlcNAc
Outline: as §1

[6] = target: Fuc(a1-2)[GalNAc(a1-3)]Gal(b1-4)[Fuc(a1-3)]GlcNAc(b1-3)GalNAc
Outline: as §1

[7] = target: Fuc(a1-2)[GalNAc(a1-4)]Gal(b1-4)GlcNAc
Outline: as §1

[8] = target: Fuc(a1-3)[Gal(b1-4)]GlcNAc6S
Outline: as §1

Fuc(b1-3)GlcNAc = target: Fuc(b1-3)GlcNAc
Outline: as §1

[9] = target: Gal(a1-3)Gal(b1-3)GlcNAc(b1-2)Man
Outline: as §1

[10] = target: Gal(a1-3)Gal(b1-4)[Fuc(a1-3)]GlcNAc
Outline: as §1

Gal(a1-3)GalNAc = target: Gal(a1-3)GalNAc
Outline: as §1

[11] = target: Gal(a1-3)[Gal(a1-4)]Gal(b1-4)GlcNAc
Outline: as §1

Gal(a1-4)Gal(b1-4)Glc = target: Gal(a1-4)Gal(b1-4)Glc
Outline: as §1

[12] = target: Gal(b1-3)GalNAc(a1-3)[Fuc(a1-2)]Gal(b1-4)GlcNAc
Outline: as §1

[13] = target: Gal(b1-3)GlcNAc(b1-3)GalNAc
Outline: as §1

Gal(b1-3)GlcNAc6S = target: Gal(b1-3)GlcNAc6S
Outline: as §1

[14] = target: Gal(b1-3)[Fuc(a1-4)]GlcNAc(b1-2)Man
Outline: as §1

[15] = target: Gal(b1-3)[Fuc(a1-4)]GlcNAc(b1-2)Man(a1-3)[Gal(b1-3)[Fuc(a1-4)]GlcNAc(b1-2)Man(a1-6)]Man(b1-4)GlcNAc(b1-4)[Fuc(a1-6)]GlcNAc
Outline: as §1

[16] = target: Gal(b1-3)[Fuc(a1-4)]GlcNAc(b1-6)GalNAc
Outline: as §1

[17] = target: Gal(b1-4)GlcNAc(b1-3)Gal(b1-4)GlcNAc(b1-2)Man(a1-3)[Gal(b1-4)GlcNAc(b1-3)Gal(b1-4)GlcNAc(b1-2)Man(a1-6)]Man(b1-4)GlcNAc(b1-4)GlcNAc
Outline: as §1

[18] = target: Gal(b1-4)GlcNAc(b1-3)Gal(b1-4)GlcNAc(b1-2)[Gal(b1-4)GlcNAc(b1-3)Gal(b1-4)GlcNAc(b1-6)]Man(a1-6)[Gal(b1-4)GlcNAc(b1-3)Gal(b1-4)GlcNAc(b1-2)Man(a1-3)]Man(b1-4)GlcNAc(b1-4)[Fuc(a1-6)]GlcNAc
Outline: as §1

[19] = target: Gal(b1-4)GlcNAc(b1-3)Gal(b1-4)GlcNAc(b1-3)Gal(b1-4)GlcNAc(b1-2)Man(a1-3)[Gal(b1-4)GlcNAc(b1-3)Gal(b1-4)GlcNAc(b1-3)Gal(b1-4)GlcNAc(b1-2)Man(a1-6)]Man(b1-4)GlcNAc(b1-4)GlcNAc
Outline: as §1

[20] = target: GalNAc(a1-3)GalNAc(b1-3)Gal(a1-4)Gal(b1-4)Glc
Outline: as §1

GalNAc(b1-4)GlcNAc = target: GalNAc(b1-4)GlcNAc
Outline: as §1

[21] = target: GalNAc(b1-4)GlcNAc(b1-3)GalNAc(b1-4)GlcNAc
Outline: as §1

[22] = target: GlcNAc(a1-4)Gal(b1-4)GlcNAc(b1-3)Gal(b1-4)GlcNAc
Outline: as §1

[23] = target: GlcNAc(b1-3)Gal(b1-4)GlcNAc(b1-2)[GlcNAc(b1-3)Gal(b1-4)GlcNAc(b1-6)]Man(a1-6)[GlcNAc(b1-3)Gal(b1-4)GlcNAc(b1-2)Man(a1-3)]Man(b1-4)GlcNAc(b1-4)GlcNAc
Outline: as §1

[24] = target: GlcNAc(b1-3)Gal(b1-4)GlcNAc(b1-3)Gal(b1-4)GlcNAc(b1-2)Man(a1-3)[GlcNAc(b1-3)Gal(b1-4)GlcNAc(b1-3)Gal(b1-4)GlcNAc(b1-2)Man(a1-6)]Man(b1-4)GlcNAc(b1-4)GlcNAc
Outline: as §1

[25] = target: GlcNAc(b1-3)Gal(b1-4)GlcNAc(b1-3)GalNAc
Outline: as §1

GlcNAc(b1-3)GalNAc = target: GlcNAc(b1-3)GalNAc
Outline: as §1

[26] = target: Neu5Ac(a2-3)Gal(b1-3)GalNAc6S
Outline: as §1

[27] = target: Neu5Ac(a2-3)Gal(b1-4)GlcNAc(b1-2)[Neu5Ac(a2-3)Gal(b1-4)GlcNAc(b1-4)]Man(a1-3)[GlcNAc(b1-4)][Neu5Ac(a2-3)Gal(b1-4)GlcNAc(b1-2)[Neu5Ac(a2-3)Gal(b1-4)GlcNAc(b1-6)]Man(a1-6)]Man(b1-4)GlcNAc(b1-4)GlcNAc
Outline: as §1

[28] = target: Neu5Ac(a2-3)Gal(b1-4)[Fuc(a1-3)]GlcNAc(b1-2)Man
Outline: as §1

[29] = target: Neu5Ac(a2-3)Gal(b1-4)[Fuc(a1-3)]GlcNAc(b1-3)Gal(b1-4)GlcNAc
Outline: as §1

Neu5Ac(a2-6)Gal = target: Neu5Ac(a2-6)Gal
Outline: as §1

[30] = target: Neu5Ac(a2-6)Gal(b1-4)GlcNAc(b1-2)Man
Outline: as §1

[31] = target: Neu5Ac(a2-6)Gal(b1-4)GlcNAc(b1-2)Man(a1-3)[GlcNAc(b1-4)][Neu5Ac(a2-6)Gal(b1-4)GlcNAc(b1-2)Man(a1-6)]Man(b1-4)GlcNAc(b1-4)GlcNAc
Outline: as §1

[32] = target: Neu5Ac(a2-6)Gal(b1-4)GlcNAc(b1-2)[Neu5Ac(a2-6)Gal(b1-4)GlcNAc(b1-4)]Man(a1-3)[GlcNAc(b1-4)][Neu5Ac(a2-6)Gal(b1-4)GlcNAc(b1-4)Man(a1-6)]Man(b1-4)GlcNAc(b1-4)GlcNAc
Outline: as §1

[33] = target: Neu5Ac(a2-6)Gal(b1-4)GlcNAc(b1-3)Gal(b1-4)GlcNAc(b1-3)Gal(b1-4)GlcNAc(b1-2)Man(a1-3)[Neu5Ac(a2-6)Gal(b1-4)GlcNAc(b1-3)Gal(b1-4)GlcNAc(b1-3)Gal(b1-4)GlcNAc(b1-2)Man(a1-6)]GalNAc
Outline: as §1

[34] = target: Neu5Ac(a2-8)Neu5Ac(a2-8)Neu5Ac(a2-3)Gal(b1-4)Glc
Outline: as §1

[35] = target: Neu5Gc(b2-6)Gal(b1-4)GlcNAc
Outline: as §1

## YASPKCFRYPNGVLACT [Odorranalectin (Odorrana grahami), B3TFE9_RANGR]
[1]
  glycan array binding signal (z-score): 0.133
[2]
  glycan array binding signal (z-score): 1.89
[3]
  glycan array binding signal (z-score): -0.142
[4]
  glycan array binding signal (z-score): 3.75
[5]
  glycan array binding signal (z-score): 0.56
[6]
  glycan array binding signal (z-score): 2.29
[7]
  glycan array binding signal (z-score): -0.278
[8]
  glycan array binding signal (z-score): -0.198
Fuc(b1-3)GlcNAc
  glycan array binding signal (z-score): -0.094
[9]
  glycan array binding signal (z-score): -0.387
[10]
  glycan array binding signal (z-score): -0.625
Gal(a1-3)GalNAc
  glycan array binding signal (z-score): 0.618
[11]
  glycan array binding signal (z-score): 1.47
Gal(a1-4)Gal(b1-4)Glc
  glycan array binding signal (z-score): 0.575
[12]
  glycan array binding signal (z-score): -0.258
[13]
  glycan array binding signal (z-score): -0.188
Gal(b1-3)GlcNAc6S
  glycan array binding signal (z-score): -0.064
[14]
  glycan array binding signal (z-score): 3.92
[15]
  glycan array binding signal (z-score): -0.246
[16]
  glycan array binding signal (z-score): -0.061
[17]
  glycan array binding signal (z-score): 7.59
[18]
  glycan array binding signal (z-score): 0.555
[19]
  glycan array binding signal (z-score): 2.11
[20]
  glycan array binding signal (z-score): -0.385
GalNAc(b1-4)GlcNAc
  glycan array binding signal (z-score): 4.83
[21]
  glycan array binding signal (z-score): 0.347
[22]
  glycan array binding signal (z-score): -0.376
[23]
  glycan array binding signal (z-score): 8.95
[24]
  glycan array binding signal (z-score): 3.67
[25]
  glycan array binding signal (z-score): 0.083
GlcNAc(b1-3)GalNAc
  glycan array binding signal (z-score): -0.315
[26]
  glycan array binding signal (z-score): 0.438
[27]
  glycan array binding signal (z-score): -0.481
[28]
  glycan array binding signal (z-score): -0.405
[29]
  glycan array binding signal (z-score): -0.026
Neu5Ac(a2-6)Gal
  glycan array binding signal (z-score): -0.415
[30]
  glycan array binding signal (z-score): -0.092
[31]
  glycan array binding signal (z-score): -0.309
[32]
  glycan array binding signal (z-score): -0.055
[33]
  glycan array binding signal (z-score): 7.51
[34]
  glycan array binding signal (z-score): -0.429
[35]
  glycan array binding signal (z-score): -0.155

Source: the supplement of paper PMC8728848
